Test results taken from PubChem BioAssay AID485318 (Broad Institute, 2010).
Hit rate of the full screen: of about 1,400 compounds, fewer than 10 were called active. A selection follows. A number with no mark means an inactive call.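 Rule for the calls: active = fluorescence-lowering compounds whose fitted half-maximal concentration is at or below ten times the highest valid dose tested; inconclusive = flat curve at 30 to 70% inhibition, or poor fit; inactive = the rest.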

target: Histone deacetylase 3 (Homo sapiens) (UniProt O15379); assay: HDAC3 deacetylase inhibitors, dose response, counter-screen for JMJD2C/GASC1 demethylase inhibitor project, biochemical, fluorescence, cherry-picked samples (AID 485318); settings: recombinant HDAC3, fluorogenic peptide/trypsin coupled; series mostly up to 12 µM; activity change, negative = inhibition: at the top concentration;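 note: enzyme preincubated with compound before substrate and trypsin were added; 0% = neutral control wells and -100% = SAHA positive control wells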
Sequence (O15379 whole entry, looked up): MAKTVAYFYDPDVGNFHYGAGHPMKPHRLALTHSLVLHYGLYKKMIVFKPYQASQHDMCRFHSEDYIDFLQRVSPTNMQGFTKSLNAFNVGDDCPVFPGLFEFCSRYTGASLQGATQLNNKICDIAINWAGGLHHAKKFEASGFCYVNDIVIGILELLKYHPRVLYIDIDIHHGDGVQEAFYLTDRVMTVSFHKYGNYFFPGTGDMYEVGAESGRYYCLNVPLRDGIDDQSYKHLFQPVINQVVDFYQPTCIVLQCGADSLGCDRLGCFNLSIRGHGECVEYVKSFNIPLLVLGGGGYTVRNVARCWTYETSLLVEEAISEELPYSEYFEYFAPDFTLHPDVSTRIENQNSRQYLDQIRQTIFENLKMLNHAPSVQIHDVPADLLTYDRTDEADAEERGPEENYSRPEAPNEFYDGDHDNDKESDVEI

SMILES	activity change, negative = inhibition [%]
C[C@H]1CN(CCc2ccccc2)C(=O)[C@@H]1CC(=O)NCc1ccccc1	-0.42
COc1ccc(NC(=S)NNC(=O)c2ccc(S(=O)(=O)N3CCOCC3)cc2)cc1	0.24
CN(c1ccc(OCC(=O)N2CCCCC2)cc1)S(=O)(=O)c1cccs1	-0.149
Nc1c(Cl)ncnc1NCc1cccnc1	0.296
CCC(C)C(NC(=O)OC(C)(C)C)C(=O)NC(C(=O)N1CCCC1C(N)=O)C(C)CC (configuration not stated)	0.796
COc1cc(OC)cc(C(=O)Nc2ccc(-n3cnnn3)c(C)c2)c1	-0.279
N#CCCn1c(SCC(=O)N2CCN(S(=O)(=O)c3ccccc3)CC2)nc2ccccc21	0.508
CCOC(=O)Nc1cc(C)c(Cl)cc1OC	1.18
Cc1onc(-c2ccccc2)c1C(=O)Nc1c(C)n(C)n(-c2ccccc2)c1=O	0.51
CS(=O)(=O)N(CC(=O)Nc1ccccc1C(=O)NCCc1ccccc1)c1ccc2c(c1)OCCO2	0.133
CCOC(=O)c1[nH]c(C)c(/C(O)=C2\C(=O)C(=O)N(CCCN(CC)CC)C2c2cccnc2)c1C (configuration not stated)	0.131
COc1ccc(CCNC(=O)N2c3ccccc3Sc3ccccc32)cc1	1.25
CCC(=O)Nc1ccc(NC(=O)CSc2nnnn2C(C)C)cc1	0.553
C[C@@H]1CCCCCCCCC(=O)OCCN(C(=O)OC(C)(C)C)[C@H](C)CCCCCCCCC(=O)OCCN(C(=O)OC(C)(C)C)[C@H](C)CCCCCCCCC(=O)OCCN1C(=O)OC(C)(C)C	0.233
Cc1ccc(S(=O)(=O)Nc2ccc3c(c2)CC(=O)N([C@H](C)CO)C[C@@H](C)[C@H](CN(C)S(=O)(=O)c2ccccc2)O3)cc1	1.04
CCOc1ccc(CN(C)CC(=O)Nc2cc(C)c(C)cc2[N+](=O)[O-])cc1	-0.108
COc1ccccc1OCCOCCn1cnc2ccccc2c1=O	-0.761
O=[N+]([O-])c1cc(/C=N/Nc2nc3ccccc3[nH]2)c(O)cc1O	0.0861
CC(=O)C[C@@H](O)CC(=O)[C@H]1OC(=O)[C@H](C)CCCCc2ccccc21	-0.548
CC[C@]12c3[nH]c4ccccc4c3CCN1C(=O)C(CC(=O)NCCCOC)C[C@@H]2C(=O)N1CCN(C(=O)c2ccco2)CC1 (some centres not stated)	0.706
CCOCCc1nnc(NC(=O)c2ccc(OC)c(OC)c2)s1	-1.23

SMILES	activity change, negative = inhibition [%]
O=C1CCCc2c1nc(-c1ccccc1)n2O	0.0393
COC(=O)[C@]1(Cc2ccccc2)N[C@H](CN(C)S(=O)(=O)c2ccc(F)cc2)[C@@H]2C(=O)N(Cc3ccccc3)C(=O)[C@@H]21	0.164
COc1ccc(C2CC(c3cccs3)=NN2S(=O)(=O)c2ccc(C)cc2)cc1 (configuration not stated)	0.501
COc1ccc(/C=C/C(=O)NC(=S)NNC(=O)Cc2cccs2)cc1OC	-0.579
Cc1ccc(N2CC(C(=O)Nc3ccc(N(C)C)cc3)CC2=O)cc1C (configuration not stated)	0.359
COc1ccc(NN=Nc2nc3c([nH]2)c(=O)n(C)c(=O)n3C)cc1	0.508
O=C(Cc1sc(-c2ccccc2)nc1-c1ccccc1)Nc1ccccc1	-0.152
CCc1ccc(NC(=O)CSc2nnc(CNC(=O)c3c(F)cccc3Cl)o2)cc1	0.0315
O=C1CC2(CCN(C(=O)c3ccccc3Cl)CC2)Oc2ccccc21	0.607
C[C@H]1CN([C@@H](C)CO)C(=O)Cc2cc(NS(=O)(=O)c3cccs3)ccc2O[C@H]1CN(C)S(=O)(=O)c1cn(C)cn1	-0.706
CC(=O)Nc1ccc2c(c1)C(C)(C)C(C)N2C (configuration not stated)	-1.19
O=C(O)c1ccnc(C(=O)O)c1	-0.152
COc1ccc(NC(=O)Nc2cccc3c2O[C@H](CN(C)C(=O)NC(C)C)[C@@H](C)CN([C@H](C)CO)C3=O)cc1	-0.142
COc1ccc(NC(=S)NCCCn2ccnc2)cc1	-0.13
CCOc1ccc(N=Cc2c(O)n(-c3cccc(C)n3)c(=O)c3ccccc23)cc1	0.766
Cc1cccc(C)c1N1C(=O)c2cccc([N+](=O)[O-])c2C1=O	-0.27
CCOC(=O)C1CCN(S(=O)(=O)c2cccc(-c3cn4cc(Cl)ccc4n3)c2)CC1	0.424
CC(=O)c1c(C(C)=O)c(C)n(NC(=O)c2ccncc2)c1C	0.563
CN1CCN(c2nc3ccccn3c(=O)c2/C=C(\C#N)S(=O)(=O)c2ccc(Cl)cc2)CC1	1.17
O=C1CC(N2CCC(O)(c3ccc(Cl)cc3)CC2)C(=O)N1Cc1ccc(N2CCCC2=O)cc1 (configuration not stated)	0.431
CS(=O)(=O)c1ccccc1-c1nnc(NC(=O)c2ccc3ncsc3c2)o1	-1.47

SMILES	activity change, negative = inhibition [%]
CN(C(=O)c1ccc(NC(=O)Cc2ccc(NC(=O)C3CCN(C(=O)C4CCC4)CC3)cc2)cc1)C1CC1	0.986
CCS(=O)(=O)N1CCN(c2ccc([N+](=O)[O-])c(N3CCOCC3)c2)CC1	-0.0167
O=C(CCN1C(=O)/C(=C/c2ccc(F)cc2)SC1=S)N[C@@H](CO)Cc1ccccc1	-0.0269
c1ccc(-c2ccccc2OCCN2CCCC2)cc1	-0.955
CSc1nc(N)nc2c1ncn2CC(=O)N[C@H](CO)Cc1c[nH]c2ccccc12	-0.258
CCc1nn2c(N3CCOCC3)cc(C)nc2c1-c1ccc(F)cc1	0.143
CSc1nc(N)nc2c1ncn2CC(=O)NCCNc1ccc([N+](=O)[O-])cn1	-0.105
CC1=C(C(=O)OC(C)C)C(c2ccccc2)NC(=S)N1C (configuration not stated)	-0.136
COc1ccccc1N1CCN(c2nc3c(C)cccn3c(=O)c2C=O)CC1	0.107
O=c1c2ccccc2nc2c3ccccc3c(NCc3ccco3)nn12	0.625
O=C(NCC(c1ccco1)N1CCN(c2ccc(F)cc2)CC1)OCc1ccccc1 (configuration not stated)	0.174
CC(C)(C)NC(=O)CSc1nc2cccnc2n1C1CCCCC1	0.349
C/C(=N\Nc1nc(C(=O)O)cs1)c1ccccc1	-0.586
CN1CCN(Cc2c(C#N)c3ccccc3n2C)CC1	-0.48
CN(C)CCCNC1=CC(=O)OC12CCCCC2	-0.144
Nn1cc(-c2ccccc2)nc1SCC(=O)N1CCN(S(=O)(=O)c2ccc3ccccc3c2)CC1	-0.203
CCN(CC)C(=O)C1c2ccccc2Oc2ccccc21	-0.357
CCCn1nnnc1SCC(=O)NCc1ccc2c(c1)OCO2	0.24
Cc1noc(C)c1COc1ccc(C(=O)OC(C)C(=O)Nc2ccc(N3CCOCC3)cc2)cc1 (configuration not stated)	0.0949
CCNC(=O)c1ccc2c(c1)S(=O)(=O)c1ccccc1C2=O	0.35
